From PubChem BioAssay AID1159580 (chemical genetic matrix, 2015)
The whole screen tested about 5,500 compounds, of which about 2,000 (36%) were called active. Not shown: some 18% with an inconclusive outcome. No stated cut-off is given here; in the data, active means normalized growth mostly below about 0.91 (no sharp cut-off); inconclusive means no clear call, values can overlap the other calls; inactive means mostly above about 0.92. This is one part of the list.

Assay: chemical genetic growth profiling, strain panel (AID 1159580);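 further: tested at 20 µM; growth read once vehicle control cultures reached saturation at 30 °C; 1 = growth at the plate median or of vehicle wells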
Details: S. cerevisiae deletion strains, growth OD

Measured: normalized growth

COc1ccc(/C=C/c2cc(O)cc(O[C@@H]3O[C@H](CO)[C@@H](O)[C@H](O)[C@H]3O)c2)cc1
inactive: locus YBR021W, strain FUR4, stronger effect = lower value 1.02 | locus YBR229C, strain ROT2, stronger effect = lower value 0.955 | locus YCL029C, strain bik1, stronger effect = lower value 0.984 | locus YDL035C, strain GPR1, stronger effect = lower value 0.972 | locus YDL074C, strain BRE1, stronger effect = lower value 1.02 | locus YDL101C, strain DUN1, stronger effect = lower value 1 | locus YDL134C, strain PPH21, stronger effect = lower value 1 | locus YDL185W, strain tfp1, stronger effect = lower value 0.974 | locus YDL192W, strain arf1, stronger effect = lower value 0.994 | locus YDR101C, strain arx1, stronger effect = lower value 1.01 | locus YDR150W, strain NUM1, stronger effect = lower value 0.997 | locus YDR162C, strain NBP2, stronger effect = lower value 0.977 | locus YDR318W, strain mcm21, stronger effect = lower value 0.986 | locus YDR388W, stronger effect = lower value 1 | locus YDR502C, strain sam2, stronger effect = lower value 0.998 | locus YEL061C, strain CIN8, stronger effect = lower value 0.994 | locus YER110C, stronger effect = lower value 0.987 | locus YER155C, strain BEM2, stronger effect = lower value 1.02 | locus YER167W, strain BCK2, stronger effect = lower value 0.978 | locus YGL078C, strain dbp3, stronger effect = lower value 0.987 | locus YGL086W, strain mad1, stronger effect = lower value 1.02 | locus YGL248W, strain PDE1, stronger effect = lower value 0.989 | locus YGR135W, strain pre9, stronger effect = lower value 0.994 | locus YGR252W, strain gcn5, stronger effect = lower value 0.964 | locus YHR030C, strain SLT2, stronger effect = lower value 1 | locus YHR079C, strain IRE1 (second series), stronger effect = lower value 0.995 | locus YHR094C, strain hxt1, stronger effect = lower value 0.989 | locus YHR129C, strain ARP1, stronger effect = lower value 0.994 | locus YHR200W, strain rpn10, stronger effect = lower value 0.983 | locus YIL066C, strain RNR3, stronger effect = lower value 0.968 | locus YIL073C, strain SPO22, stronger effect = lower value 1.01 | locus YIL125W, strain kgd1, stronger effect = lower value 0.985 | locus YIR030C, strain dcg1, stronger effect = lower value 0.997 | locus YJL095W, strain BCK1, stronger effect = lower value 1.04 | locus YJL134W, strain LCB3, stronger effect = lower value 0.994 | locus YJL168C, strain set2, stronger effect = lower value 0.998 | locus YJL187C, strain SWE1 (second series), stronger effect = lower value 1.01 | locus YJR043C, strain POL32, stronger effect = lower value 0.993 | locus YKL009W, strain mrt4, stronger effect = lower value 1 | locus YKL068W, stronger effect = lower value 0.979 | locus YKL085W, strain MDH1 (second series), stronger effect = lower value 0.982 | locus YKL085W, strain MDH1, stronger effect = lower value 0.982 | locus YKL190W, strain CNB1, stronger effect = lower value 1.01 | locus YKR001C, strain vps1, stronger effect = lower value 1.01 | locus YLR039C, strain RIC1, stronger effect = lower value 0.99 | locus YLR058C, strain SHM2, stronger effect = lower value 0.986 | locus YLR102C, strain apc9, stronger effect = lower value 0.987 | locus YLR262C, strain YPT6, stronger effect = lower value 0.961 | locus YLR268W, strain sec22, stronger effect = lower value 1.03 | locus YLR330W, strain CHS5, stronger effect = lower value 0.996 | locus YLR342W, strain FKS1 (second series), stronger effect = lower value 0.995 | locus YLR371W, strain rom2, stronger effect = lower value 0.978 | locus YLR418C, strain cdc73, stronger effect = lower value 0.984 | locus YML016C, strain PPZ1, stronger effect = lower value 0.992 | locus YML032C, strain rad52, stronger effect = lower value 0.97 | locus YML124C, strain tub3, stronger effect = lower value 0.987 | locus YMR078C, strain ctf18, stronger effect = lower value 0.994 | locus YMR223W, strain ubp8, stronger effect = lower value 0.985 | locus YMR307W, strain GAS1, stronger effect = lower value 0.965 | locus YNL067W, strain RPL9B, stronger effect = lower value 1.03 | locus YNL128W, strain TEP1, stronger effect = lower value 1 | locus YNL233W, strain BNI4, stronger effect = lower value 1.04 | locus YNL250W, strain rad50, stronger effect = lower value 0.965 | locus YNL271C, strain bni1, stronger effect = lower value 1 | locus YNL298W, strain CLA4, stronger effect = lower value 1.01 | locus YNL307C, strain MCK1, stronger effect = lower value 0.995 | locus YNL322C, strain KRE1, stronger effect = lower value 0.984 | locus YNR052C, strain pop2, stronger effect = lower value 1 | locus YOL006C, strain TOP1, stronger effect = lower value 1.05 | locus YOL012C, strain htz1 1.36 | locus YOL147C, strain pex11, stronger effect = lower value 0.988 | locus YOR061W, strain CKA2, stronger effect = lower value 0.971 | locus YOR069W, strain VPS5, stronger effect = lower value 0.993 | locus YOR136W, strain idh2, stronger effect = lower value 0.992 | locus YOR144C, strain elg1, stronger effect = lower value 0.985 | locus YOR184W, strain ser1, stronger effect = lower value 0.979 | locus YOR316C, strain cot1, stronger effect = lower value 0.999 | locus YPL055C, strain LGE1, stronger effect = lower value 1.01 | locus YPR119W, strain clb2, stronger effect = lower value 0.998 | locus YPR141C, strain kar3, stronger effect = lower value 0.982 | locus YPR163C, strain tif3, stronger effect = lower value 0.991 | locus YPR167C, strain met16, stronger effect = lower value 0.992 | strain wtn01, stronger effect = lower value 1.01
